Results filed as inconclusive are left out. The source made the active and inactive calls. Calls come from the whole dose curve; as a rule, active = well fitted curve in the direction sought with a large enough effect; inconclusive = small, poorly fitted or top-dose-only effect, or another doubt; inactive = no such curve, though single readings can be large; an effect the other way counts as inactive or inconclusive.

The results in this text go back to PubChem BioAssay (NCATS).

Experiment [1] is described as follows: qHTS of pediatric cancer cell lines to identify multiple opportunities for drug repurposing: Primary screen for TC32 cells (AID 1347089). Note: nearly all actives have a fitted effect of over 60% in size. A digest of the protocol:
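Luminescent CellTiter-Glo read-out of metabolically active TC32 cells after 48 h compound exposure. Primary: MIPE 11-point, 0.78 nM–46 µM; NPC 8-point, 0.59 nM–46 µM. Confirmatory: 11-point dilutions.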

The nature of experiment [2]: qHTS of pediatric cancer cell lines to identify multiple opportunities for drug repurposing: Primary screen for DAOY cells (AID 1347090). Note: nearly all actives have a fitted effect of over 55% in size. A digest of the protocol:
(§1)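 Eight- or eleven-point concentration series, 48 h treatment at 37 degrees C in growth media; readout CellTiter-Glo luminescence. Potency and efficacy were taken from the concentration-response curves.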
A general note: In qHTS, concentration-response curves come from the screen itself.

Experiment [3] can be described thus: qHTS of pediatric cancer cell lines to identify multiple opportunities for drug repurposing: Primary screen for SJ-GBM2 cells (AID 1347091). A digest of the protocol: as §1
Experiment [4] in a line: qHTS of pediatric cancer cell lines to identify multiple opportunities for drug repurposing: Primary screen for A673 cells (AID 1347092). Note: nearly all actives have a fitted effect of over 45% in size. The essentials: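 A673 cells (500-1,000 cells/well in growth media) were pre-incubated 5 h at 37 degrees C, then exposed to compounds for 48 h. Viability was read as CellTiter-Glo luminescence; concentration-response curves came directly from the primary screen.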

A short description of experiment [5]: qHTS of pediatric cancer cell lines to identify multiple opportunities for drug repurposing: Primary screen for SK-N-MC cells (AID 1347093). A digest of the protocol: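 Metabolically active cells were quantified by ATP-dependent luminescence (CellTiter-Glo, 15 min at room temperature) following 48 h treatment. Cells had been plated at 500-1,000 per well and settled for 5 h beforehand.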

The nature of experiment [6]: qHTS of pediatric cancer cell lines to identify multiple opportunities for drug repurposing: Primary screen for BT-37 cells (AID 1347094). The essentials:
(§2)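 Readout: CellTiter-Glo luminescence, 48 h treatment. Controls DMSO (neutral) and bortezomib 2.3 µM final (positive). Potency and efficacy taken from primary-screen concentration-response curves.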

Experiment [7] is described as follows: qHTS of pediatric cancer cell lines to identify multiple opportunities for drug repurposing: Primary screen for U-2 OS cells (AID 1347096). Note: nearly all actives have a fitted effect of over 50% in size. A digest of the protocol:
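Cells (500-1,000/well) in growth media were settled 5 h at 37 degrees C, then given compounds for 48 h. Viability was read as CellTiter-Glo luminescence. Primary runs used MIPE at 11 points (0.78 nM-46 µM) and NPC at 8 points (0.59 nM-46 µM); follow-ups used 11 points.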

Experiment [8] is described as follows: qHTS of pediatric cancer cell lines to identify multiple opportunities for drug repurposing: Primary screen for NB-EBc1 cells (AID 1347095). A digest of the protocol: as §2
Potency is the fitted concentration of half-maximal effect.

For the molecule `COc1cc(Nc2nc3ccccc3nc2NS(=O)(=O)c2ccc(NC(=O)c3ccc(C)c(OC)c3)cc2)cc(OC)c1`, in experiment [1], the Potency result is “inactive”. The Potency in experiment [2] was 23.5 µM (active); in experiment [3], 23.5 µM (active); in experiment [4] it was 23.5 µM (active); in experiment [5], 26.4 µM (active).

As for `CNC1[C@H](O)C(O[C@@H]2C(O)C(O[C@H]3O[C@H]([C@@H](C)NC)CC[C@H]3N)[C@@H](N)C[C@H]2N)OC[C@]1(C)O` (some centres undefined), the Potency result in experiment [1], in experiment [2], in experiment [3], in experiment [4], in experiment [5] and in experiment [6] was “inactive” in each case. Further, the Potency entry in experiment [7] was “inactive”.

With `COc1cccc(OC)c1-c1cc(C(=O)NC2(C(=O)O)C3CC4CC(C3)CC2C4)nn1-c1ccnc2cc(Cl)ccc12` (centres undefined), the Potency result in experiment [1], in experiment [2], in experiment [4], in experiment [6] and in experiment [7] was “inactive” throughout. Further, the Potency is 26.4 µM (active) in experiment [3] and 18.7 µM (active) in experiment [5].

As for `COc1ccc(-c2oc3c(CC=C(C)C)c(O)cc(O)c3c(=O)c2O)cc1`, the Potency result in experiment [1], in experiment [6] and in experiment [7] was “inactive” each time. For the same molecule, the Potency in experiment [2] was 23.5 µM (active); in experiment [3], 18.7 µM (active); in experiment [4], 18.7 µM (active); in experiment [8], 18.7 µM (active).

As for `CN1N=C(N)c2cn([C@@H]3O[C@H](COP(=O)(O)O)[C@@H](O)[C@@H]3O)c3ncnc1c23`, the Potency was 4.15 µM (active) in experiment [1]; 14.8 µM (active) in experiment [2]; 7.43 µM (active) in experiment [3]; 3.72 µM (active) in experiment [4]; 1.66 µM (active) in experiment [8].

With `CO[C@H]1/C=C\O[C@@]2(C)Oc3c(C)c(O)c4c(O)c(c5c(nc6cc(C)ccn65)c4c3C2=O)NC(=O)C(C)=CC=C[C@H](C)[C@H](O)[C@@H](C)[C@@H](O)[C@@H](C)[C@H](OC(C)=O)[C@H]1C`, the Potency entry in experiment [1], in experiment [2], in experiment [3], in experiment [4] and in experiment [6] was “inactive” throughout.

As for `CC1(C)OC2CC3C4CC(F)C5=CC(=O)C=CC5(C)C4C(O)CC3(C)[C@]2(C(=O)CO)O1` (some centres undefined), the Potency entry in experiment [1], in experiment [2], in experiment [3], in experiment [5], in experiment [6] and in experiment [8] was “inactive” throughout. Further, in experiment [7], the Potency result is “inactive”.

With `CN[C@@H]1CN(c2ccc3c(=O)c(C(=O)O)cn(-c4nccs4)c3n2)C[C@@H]1OC`, the Potency in experiment [1] is 12.8 µM (active); in experiment [2], 8.12 µM (active); in experiment [3], 1.15 µM (active); in experiment [5], 1.29 µM (active); in experiment [6] it was 3.35 µM (active). For the same molecule, the Potency entry in experiment [7] was “inactive”.

Turning to `Cc1cnc(Nc2cccc(CN3CCOCC3)c2)nc1Nc1cccc(S(=O)(=O)NC(C)(C)C)c1`, the Potency entry in experiment [1] is “inactive”. Moreover, the Potency in experiment [2] was 14.8 µM (active); in experiment [3], 4.18 µM (active); in experiment [4], 5.9 µM (active); in experiment [5] it was 2.64 µM (active); in experiment [8] it was 4.18 µM (active); in experiment [7], 14.8 µM (active).

Regarding `CC(C)c1c(C(=O)Nc2ccccc2)c(-c2ccccc2)c(-c2ccc(F)cc2)n1CC[C@H](O)C[C@@H](O)CC(=O)O`, the Potency entry in experiment [1] was “inactive”. The Potency in experiment [2] is 11.8 µM (active); in experiment [3] it was 16.6 µM (active); in experiment [4], 18.7 µM (active); in experiment [5], 23.5 µM (active); in experiment [7], 18.7 µM (active).

Regarding `Cc1cc2nc3c(=O)[nH]c(=O)nc-3n(CC(O)C(O)C(O)CO)c2cc1C` (centres undefined), the Potency entry in experiment [1], in experiment [2], in experiment [3], in experiment [6], in experiment [8] and in experiment [7] was “inactive” in each case. Further, the Potency in experiment [5] is 29.6 µM (active).

For the molecule `CCC=CC[C@H]1C(=O)CC[C@@H]1CC(=O)OC`, the Potency result in experiment [1], in experiment [2], in experiment [3], in experiment [5], in experiment [6] and in experiment [8] was “inactive” in each case. Also, in experiment [7], the Potency entry is “inactive”.

With `Cc1ccc2c(c1)c1c(n2CCc2ccc(C)nc2)CCN(C)C1`, the Potency entry in experiment [1], in experiment [2], in experiment [3], in experiment [4], in experiment [6] and in experiment [8] was “inactive” each time. For the same molecule, the Potency result in experiment [7] was “inactive”.

Turning to `CC(C)(F)C[C@H](N[C@@H](c1ccc(-c2ccc(S(C)(=O)=O)cc2)cc1)C(F)(F)F)C(=O)NC1(C#N)CC1`, the Potency entry in experiment [1], in experiment [2], in experiment [4] and in experiment [7] was “inactive” throughout. The Potency in experiment [3] was 14.8 µM (active).

For `Cc1nc2c([nH]1)CCN(C(=O)c1ccc(NC(=O)c3ccccc3-c3ccccc3)cc1)c1ccccc1-2`, the Potency entry in experiment [1], in experiment [2], in experiment [3], in experiment [4], in experiment [6] and in experiment [8] was “inactive” throughout. The Potency entry in experiment [7] was “inactive”.

Turning to `O=C(c1ccc(C=Cc2n[nH]c3ccccc23)cc1)N1CCNCC1`, the Potency in experiment [1] is 4.66 µM (active); in experiment [3], 4.18 µM (active); in experiment [5] it was 1.18 µM (active); in experiment [8] it was 3.72 µM (active). The Potency result in experiment [2], in experiment [6] and in experiment [7] was “inactive” throughout.

Regarding `Cc1ccc(C(=O)N(CCCN)[C@@H](c2nc3cc(Cl)ccc3c(=O)n2Cc2ccccc2)C(C)C)cc1`, the Potency was 0.0165 µM (active) in experiment [1]; 0.0015 µM (active) in experiment [2]; 0.001 µM (active) in experiment [3]; 0.001 µM (active) in experiment [4]; 0.0017 µM (active) in experiment [5]. Moreover, the Potency entry in experiment [7] was “inactive”.

Regarding `COc1cc([C@@H]2c3cc4c(cc3[C@@H](O[C@@H]3O[C@@H]5CO[C@@H](C)O[C@@H]5[C@H](O)[C@@H]3O)[C@H]3COC(=O)[C@H]23)OCO4)cc(OC)c1O`, the Potency in experiment [1] is 1.04 µM (active); in experiment [2], 1.48 µM (active); in experiment [3], 0.59 µM (active); in experiment [5], 0.469 µM (active); in experiment [6], 0.485 µM (active); in experiment [8] it was 0.187 µM (active).

On to `C[C@H]1COC2=C1C(=O)C(=O)c1c2ccc2c1CCCC2(C)C`, for which the Potency result in experiment [1], in experiment [2], in experiment [4] and in experiment [7] was “inactive” each time. In addition, in experiment [3], the Potency is 20.9 µM (active).
